Compound activity deposited in PubChem BioAssay by National Center for Advancing Translational Sciences (NCATS).
PKM2 activator: increases activity of human pyruvate kinase M2; purified PKM2, Kinase-Glo ATP luminescence, activation; response scale: 0% is enzyme alone, no compound; Potency, µM (highest dose often 57.5 µM), actives largely listed as activators; 0.34% of 260,000 active; note: nearly all actives have a fitted effect of over 55% in size
Target sequence (P14618 whole entry, looked up): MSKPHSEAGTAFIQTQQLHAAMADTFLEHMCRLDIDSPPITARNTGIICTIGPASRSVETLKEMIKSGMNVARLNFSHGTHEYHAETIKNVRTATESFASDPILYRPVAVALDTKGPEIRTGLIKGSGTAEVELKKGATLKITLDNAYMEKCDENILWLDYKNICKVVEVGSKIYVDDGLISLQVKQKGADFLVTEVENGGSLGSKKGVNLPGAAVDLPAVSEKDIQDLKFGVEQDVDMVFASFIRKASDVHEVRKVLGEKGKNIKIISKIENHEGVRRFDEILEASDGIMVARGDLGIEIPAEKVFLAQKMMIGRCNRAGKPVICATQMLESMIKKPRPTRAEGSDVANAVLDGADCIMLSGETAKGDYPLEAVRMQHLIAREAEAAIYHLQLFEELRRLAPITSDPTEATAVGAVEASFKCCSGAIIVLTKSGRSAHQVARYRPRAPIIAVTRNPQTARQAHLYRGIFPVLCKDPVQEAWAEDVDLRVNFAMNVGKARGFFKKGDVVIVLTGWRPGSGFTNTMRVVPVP
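Purified hPK-M2 (>95% pure) converted ADP (0.1 mM final) to ATP with 0.5 mM PEP in 50 mM imidazole pH7.2, KCl, MgCl2, Tween 20, BSA; 1 h at room temperature. ATP detected by Kinase-Glo luminescence.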
IL-2 act: activators of IL-2; IL-2 activation reporter assay, cell-based qHTS; stimulated with anti-CD3/CD4/CD28 beads; in transgenic mouse T cells; 0.065% of 360,000 active; activation, % (series mostly up to about 46 µM); in the data active = activation above about 50%; inconclusive = mostly about 30% to 49%
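EGFP and DsRed fluorescence is measured by plate cytometry in unstimulated transgenic mouse T cells exposed to compound for 60 minutes, then stimulated 18 hours at 37 degrees C with anti-CD3/anti-CD4 beads plus anti-CD28.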
ASM inhibitor: inhibitors of human secretory acid sphingomyelinase. Potency, µM (highest dose often 57.5 µM), usual class: inhibitors. 0.006% of 340,000 active. AID 504937. placental ASM, HMU-PC fluorogenic substrate, 60 min
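Human placenta-derived ASM preincubated with compound 10 min at room temperature, then reacted with 9 uM (final) fluorogenic HMU-PC substrate for 60 min at 37 C. Stop solution raises pH to 10; fluorescence read at Ex 386/Em 447 nm.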
Hits are given with their value; 0 = inactive; ? = inconclusive; - = no result shown. Shown are actives, neighbours in structure and some others; about 0.33% of the full set was active somewhere. Unless noted, calls come from the whole dose curve; as a rule, active = well fitted curve in the direction sought with a large enough effect; inconclusive = small, poorly fitted or top-dose-only effect, or another doubt; inactive = no such curve, though single readings can be large; an effect the other way counts as inactive or inconclusive.

SMILES	PKM2 activator	IL-2 act	ASM inhibitor
CCc1cccc(CC)c1NC(=S)NCCc1ccc(O)c(O)c1	22.4µM	0	0
CCCCNC(=O)C[C@@H]1C[C@@]2(C(=O)OC)CCCCC=C2N(Cc2ccc3c(c2)OCO3)C1=O	-	0	-
Nc1nc(-c2ccccc2)cn1/N=C/c1ccccc1	0	0	0
COc1ccccc1N1CCN(S(=O)(=O)c2cc3c(cc2C)NC(=O)CO3)CC1	0	0	0
Fc1cccc2sc(Nc3nnc(-c4ccccc4)o3)nc12	0	0	0
O=C(CSc1nnnn1-c1ccc(O)cc1)Nc1cccc(S(=O)(=O)N2CCCC2)c1	0	0	0
CCC(=O)N1c2ccc(S(=O)(=O)CCC(=O)Nc3nccs3)cc2CC1C (centres undefined)	0	0	0
CCN(CC)c1ccc(/C=C(/C#N)c2nc3ccc(C)cc3[nH]2)c(OC(C)C)c1	0	218	?
CN(C)S(=O)(=O)c1ccc(C(=O)NCc2cccs2)cc1	6.3µM	0	0
CC(=O)c1cnc2nc(SCc3ccccc3C)nn2c1C	13µM	0	0
O=C(NCC1CCCO1)c1ccc(COc2ccccc2)o1 (centres undefined)	-	0	0
Cc1nnc(NC(=O)C2CC(=O)N(Cc3ccccc3)C2)s1 (centres undefined)	0	0	0
Cc1cc(NC(=O)Cn2cnc3c(nnn3-c3ccc(C)c(Cl)c3)c2=O)no1	0	0	0
CCN(CC(=O)NCc1ccc(F)cc1)C(=O)/C=C/c1ccco1	12.6µM	0	0
C(=N\n1cnnc1)/c1ccc(N2CCOCC2)cc1	0	0	0
COc1ccc(-c2cc(C)no2)cc1S(=O)(=O)N(C)c1cccc(C)c1	-	0	0
Cc1ccc(SCC(=O)NNC(=O)CNC(=O)c2ccc(Br)cc2)cc1	-	0	0
N#CC1=C(N)OC2=C(CC/C2=C\c2ccccc2Cl)C1c1ccccc1Cl (centres undefined)	0	0	0
C[C@H](CO)N1C[C@H](C)[C@@H](CN(C)S(=O)(=O)c2ccccc2)Oc2ccc(NC(=O)C3CCCCC3)cc2C1=O	-	0	0
Cc1occc1-c1nnc(SCC(=O)N2CCOCC2)n1CC(C)C	0	0	0
CCOC(=O)c1ccc(-c2ccc(C3Nc4ccccc4C(=O)N3O)o2)cc1 (centres undefined)	0	0	0
Cc1cccc(N(C)S(=O)(=O)c2cc3c(cc2C)n(C)c(=O)c(=O)n3C)c1	10µM	0	0
CCCCc1cc(=O)oc2c(CN3CCCC3)c(O)ccc12	0	0	0
Cc1cc2oc(=O)sc2cc1NS(=O)(=O)c1ccccc1	?	0	0
Cc1ccc(-c2csc3nc[nH]c(=O)c23)cc1C	0	0	0
SMILES	PKM2 activator	IL-2 act	ASM inhibitor
CN(C)c1ccc(C=Cc2ccnc3c(O)cccc23)cc1	-	148	-
Cn1c(=O)n(C)c2cc(S(=O)(=O)Nc3cc(Cl)ccc3O)ccc21	12.6µM	0	0
O=S(=O)(c1ccc2ccccc2c1)N1CCOCC1	0	0	0
O=C(NCc1ccco1)/C(=C\c1cccs1)NC(=O)c1ccco1	28.2µM	0	0
CC(=O)c1cnc2nc(C(F)(F)F)nn2c1C	0	0	0
NC(=O)c1c(NC(=O)c2ccccc2)sc2c1CCN(Cc1ccccc1)C2	0	317	0
COc1ccccc1S(=O)(=O)N1CCN(S(=O)(=O)c2cccs2)CC1	-	0	0
O=C(c1ccc(Cn2cc(Br)cn2)cc1)N1CCN(c2ccccc2)CC1	4.47µM	0	0
Cc1cc(C(=O)OCC(=O)N2CCCC2)c2ccccc2n1	0	0	0
Cc1ccc(NC(=O)c2ccc3c(c2)N(CC(=O)N2CCCCC2)C(=O)C(C)(C)O3)cc1	0	0	0
C=CCc1cccc(CNc2nc3ccccc3n2C(C)C)c1O	32µM	0	0
COc1ccc(OC)c(/C=C/c2nc3ccccc3[nH]c2=O)c1	0	139.1	0
COc1ccc(-c2nnc(SCc3ccccc3F)o2)cc1OC	0	0	0
Cc1ccc(CC2CC(=O)N(Cc3ccco3)C2=O)cc1 (centres undefined)	?	0	0
O=C(O)c1ccccc1NS(=O)(=O)c1cccc(-n2sc3ccccc3c2=O)c1	2.51µM	0	0
CS(=O)(=O)Nc1ccc(C2=NN(C(=O)c3ccco3)C(c3ccccc3)C2)cc1 (centres undefined)	14.1µM	0	0
Nc1nc(-c2ccccc2)c(-c2ccccc2)s1	0	0	0
CC(CC(=O)O)CC(=O)Nc1ccc(S(N)(=O)=O)cc1 (centres undefined)	0	0	0
CCCCN1C(=O)/C(=C2/Sc3ccc(OC)cc3N2CC)SC1=S	0	118	0
O=C(Nc1nnc(SCc2ccc(F)cc2)s1)C1CC(=O)N(Cc2ccccc2)C1 (centres undefined)	13µM	0	0
O=C(Nn1cnnc1)C(Sc1ccccc1)c1ccccc1 (centres undefined)	0	0	0
Cc1ccccc1C(=O)Nc1nnc(CC(=O)N/N=C/c2ccncc2)s1	0	0	0
c1ccc(CSc2ncnc3ccccc23)cc1	0	0	0
COc1ccc(N(C(=O)c2cccc(OC)c2OC)C2C=CS(=O)(=O)C2)c(OC)c1 (centres undefined)	0	0	0
CCS(=O)(=O)Nc1ccc(C2=NN(C(=O)c3ccco3)C(c3cccc(F)c3)C2)cc1 (centres undefined)	?	0	0
SMILES	PKM2 activator	IL-2 act	ASM inhibitor
O=S(=O)(Nc1ccc(Cc2ccncc2)cc1)c1cccs1	0	0	0
O=C(CCCCCBr)N1CCC(CC2CC(c3ccc(Cl)cc3)=NO2)(C(=O)NCC2CCCCC2)CC1 (centres undefined)	0	63.4	0
N/C(=N\OC(=O)CC1CCCCC1)c1ccncc1	0	0	0
O=C(Nn1cnnc1)C(c1ccccc1)c1ccccc1	32µM	0	0
O=C(CSCc1ccccc1)Nc1cccc(C(=O)Nc2ccccc2C(=O)O)c1	0	0	0
COc1ccc(/C=N/NC(=O)CCCCCNC(=O)c2ccccc2)cc1	0	0	0
Cc1cc(NC(=O)CSc2ncccn2)no1	0	0	0
N=c1c(S(=O)(=O)c2ccc(Cl)cc2)cc2c(=O)n3ccccc3nc2n1Cc1cccnc1	0	151	0
COc1cccc(S(=O)(=O)N(C)C[C@@H]2OCc3cn(nn3)CCCC(=O)N([C@H](C)CO)C[C@H]2C)c1	-	0	-
O=C(c1ccc(Cn2cc(Cl)cn2)cc1)N1CCN(c2ccccc2)CC1	15.8µM	0	0
CCOC(=O)c1c(NC(=O)CSC(=S)N(C)C)sc(C)c1C	0	0	0
CC(O)(P(=O)(O)O)P(=O)(O)O	-	0	14µM
COc1cc(/C=C2\C(=O)ON=C2c2ccccc2)cc(OC)c1OC	0	0	0
CCOC(=O)[C@H]1[C@H]2COc3ccc(OC)cc3[C@@H]2N2C(=O)CN(CCc3c[nH]c4ccccc34)C(=O)[C@@]12C	-	0	0
COc1cc(CC2COC(=O)C2(O)Cc2ccc(O)c(OC)c2)ccc1O (centres undefined)	0	0	0
CCOc1ccc2nc(NC(=O)c3c([N+](=O)[O-])cnn3CC)sc2c1	0	0	0
O=C1NC(=O)c2cc(Br)cc3cccc1c23	0	0	0
COc1cccc(-c2csc3nc[nH]c(=O)c23)c1	28.2µM	0	0
COc1ccc(C2C(C)C(=O)C(C)C(c3ccc(OC)cc3)N2N=O)cc1 (centres undefined)	-	0	?
